Laboratory results reported in PubChem BioAssay (NCATS).
Inconclusive results are not listed. Calls of active or inactive are those of the source. Calls come from the whole dose curve; as a rule, active = well fitted inhibition curve with a large enough effect; inconclusive = small, poorly fitted or top-dose-only effect; inactive = flat fitted curve, though single readings scatter. Where a SMILES comes first, the peptide text is derived from it. [ ]: non-standard residue; d: D form. Hyp = O=C(O)[CH]1C[CH](O)CN1; Phe(ol) = N[CH](CO)Cc1ccccc1; Iva = CC[C](C)(N)C(=O)O; Aib = CC(C)(N)C(=O)O

Test: P-glycoprotein substrates identified in KB-8-5-11 adenocarcinoma cell line, qHTS therapeutic library screen (AID 1346987); note: nearly all actives have a fitted effect of over 65% in size
Settings: KB-8-5-11 (P-gp overexpressing) viability, CellTiter-Glo, 72 h; series mostly up to 44.5 µM; activity change, negative = cytotoxicity: at the top concentration
Summary of the method: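 Steps: plate 500 KB-8-5-11 cells/well in DMEM + 10% FCS (colchicine removed); pin compounds in dose-response; incubate 72 h, 37 degree C, 5% CO2; add CellTiter-Glo, 5 min; read luminescence.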
% is set by controls: 0 for no effect and ±100 for the full control effect; potency is the fitted concentration of half-maximal effect.

Row | SMILES | Potency | activity change, negative = cytotoxicity | outcome
1 | COCCNCc1ccc(-c2cc3nccc(Oc4ccc(NC(=O)C5(C(=O)Nc6ccc(F)cc6)CC5)cc4F)c3s2)nc1 | 4.61 µM (active) | – | –
2 | CC(=O)[C@H]1CC[C@H]2[C@@H]3CC=C4C[C@@H](OS(=O)(=O)O)CC[C@]4(C)[C@H]3CC[C@]12C | – | -0.384% (inactive) | –
3 | C=C(C)C(=O)OC1CC2(C)OC(=CC2=O)C(=C)CC2OC(=O)C(=C)C12 (stereo not drawn) | 10.1 µM (active) | – | –
4 | CCC/C=C/c1cc2c(C=O)c(O)c(CC=C(C)C)cc2o1 | – | -14% (inactive) | –
5 | COc1c(C(O)CC(C)C)ccc2c1C(=O)OCc1cc(C)cc(O)c1O2 (stereo not drawn) | – | -14% (inactive) | –
6 | COc1cc2c(c(OC)c1OC)-c1c(cc3c(c1OC)OCO3)C[C@@H](C)[C@](C)(O)C2 | inactive | – | –
7 | CCN(CC)CCOC(=O)c1ccc(N)cc1Cl | – | -1.18% (inactive) | –
8 | CC(=O)N[C@H]1[C@H](O[C@H]2CC[C@@]3(C)C(CC[C@]4(C)C3CC=C3C5CC(C)(C)CC[C@]5(C(=O)O)C(O)C[C@]34C)C2(C)C)O[C@H](CO[C@@H]2O[C@H](C)[C@H](O)[C@H](O)[C@H]2O[C@@H]2OC[C@@H](O)[C@H](O)[C@H]2O)[C@@H](O)[C@@H]1O (stereo partly drawn) | – | -2.51% [at 9.29 µM] (inactive) | –
9 | Cc1[nH]c2ccccc2c1CCNCc1ccc(/C=C/C(=O)NO)cc1 | 0.366 µM (active) | – | –
10 | c1cnc2cc3c(cc2n1)[C@@H]1CNC[C@H]3C1 | – | 0.729% (inactive) | –
11 | COc1ccc(NC(=O)c2ccc(-c3ccc(C(=N)N)cc3C)cc2)cc1N1CCN(C)CC1 | – | -1.41% (inactive) | –
12 | Cc1cc2c(N3CCCC3)nc(N3CCCC3)nc2n1C | – | -13.7% (inactive) | –
13 | CN(C)CCOC(C)(c1ccccc1)c1ccc(Cl)cc1 (stereo not drawn) | 16.4 µM (active) | – | –
14 | NC(=O)C[C@@H](N)C(=O)O | – | -9.74% (inactive) | –
15 | CC(C)C[C@@H](C(=O)N[C@@H](Cc1ccc(OCc2ccccc2)cc1)C(=O)NC(C)(C)C)N(C)Cc1ccc(C(C)(C)C)cc1 | – | -26.2% (inactive) | –
16 | C/C=C(\C)C(=O)OC1C[C@@]2(COC(C)=O)O[C@H]2/C=C\[C@@]2(C)O[C@@H]2[C@H]2OC(=O)C(COC(C)=O)=C12 (stereo partly drawn) | – | -0.966% [at 17.3 µM] (inactive) | –
17 | C=CC(=O)Nc1ccc2ncnc(Nc3cccc(Br)c3)c2c1 | 8.2 µM (active) | – | –

Row | SMILES | Potency | activity change, negative = cytotoxicity | outcome
18 | FC(F)(F)c1ccc(CNc2ccc(Cc3c[nH]c4ncc(Cl)cc34)cn2)cn1 | 14.6 µM (active) | – | –
19 | CC(=O)O[C@@H]1C[C@@]2(C)C(CC[C@]3(C)C2CC=C2C4CC(C)(C)CC[C@]4(C(=O)O)CC[C@]23C)C(C)(C)[C@H]1O (stereo partly drawn) | – | -14.5% [at 17.3 µM] (inactive) | –
20 | CCOC(=O)COc1ccc2c(=O)cc(-c3ccccc3)oc2c1 | inactive | – | –
21 | CNCCN1CCC(c2cc(CN(C)C(=O)c3cccc(Oc4ccccc4)c3)ccn2)CC1 | – | – | inactive [at 17.3 µM]
22 | C/C(=C(\CCOC(=O)c1ccccc1)SS/C(CCOC(=O)c1ccccc1)=C(/C)N(C=O)Cc1cnc(C)nc1N)N(C=O)Cc1cnc(C)nc1N | – | -1.98% (inactive) | –
23 | CC[C@H]1OC(=O)[C@H](C)[C@@H](O[C@H]2C[C@@](C)(OC)[C@@H](O)[C@H](C)O2)[C@H](C)[C@@H](O[C@@H]2O[C@H](C)C[C@H](N(C)C)[C@H]2O)[C@](C)(O)C[C@@H](C)[C@@H]2N[C@@H](COCCOC)O[C@@H]([C@H]2C)[C@]1(C)O | – | -4.4% (inactive) | –
24 | C[C@H]1CO[C@@H]2Cn3cc(C(=O)NCc4ccc(F)cc4F)c(=O)c(O)c3C(=O)N12 | – | -20.1% (inactive) | –
25 | CC[C@@H](C)Nc1cc(C(=O)NC2CC3CCC(C2)N3c2ccc(C(=O)C3CC3)cn2)c(C)cc1C(N)=O (stereo partly drawn) | 0.13 µM (active) | – | –
26 | COC(=O)c1ccc(N2CCN(C)CC2)c(NC(=O)c2cccc(OC)c2)c1 | – | -19.6% (inactive) | –
27 | COc1cc(O)cc(OC2OC(CO)C(O)C(O)C2O)c1 (stereo not drawn) | – | – | inactive
28 | COc1cc2nc(C3CC3)nc(N3CCN(c4ccccc4OC)CC3)c2cc1OC | 20.6 µM (active) | – | –
29 | CCC(=O)Oc1ccc2c(c1)CC[C@@H]1[C@@H]2CC[C@]2(C)[C@@H](OC(=O)CC)CC[C@@H]12 | 10.3 µM (active) | – | –
30 | C=C[C@]1(C)C[C@@H](OC(=O)CO)[C@]2(C)[C@H](C)CC[C@]3(CCC(=O)[C@H]32)[C@@H](C)[C@@H]1O | – | -18% (inactive) | –
31 | COCc1c(Cl)ccc2c1CC[C@H]2c1ncc[nH]1 | – | -13.2% (inactive) | –
32 | OC1(CN2CCC(COc3noc4cccc(O[C@@H]5CCOC5)c34)CC2)CCOCC1 | – | -21.5% (inactive) | –
33 | CCC(C)(NC(=O)C(CCC(N)=O)NC(=O)C1CC(O)CN1C(=O)C(C)(C)NC(=O)C(C)(C)NC(=O)C(CC(C)C)NC(=O)CNC(=O)C(NC(=O)C(C)(C)NC(=O)C(C)(C)NC(=O)C(C)(C)NC(=O)C(Cc1ccccc1)NC(C)=O)C(C)C)C(=O)N1CC(O)CC1C(=O)NC(C)(C)C(=O)NC(CO)Cc1ccccc1 (stereo not drawn) (Ac-F[Aib][Aib][Aib]VGL[Aib][Aib][Hyp]Q[Iva][Hyp][Aib][Phe(ol)]; configuration not given here) | – | -10.8% [at 9.29 µM] (inactive) | –
